Only some compounds are listed: those with a hit (about 0.9% of all), similar ones and a draw of the others.
PPARg SRC-3 ag – agonists of human PPARgamma SRC-3 coactivator recruitment; 200,000 tested, 0.26% active; P37231; biochemical PPARgamma/SRC-3 coactivator recruitment assay; AID 731; activation, % at 8 µM; in the data active means activation above about 23%;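 further: 0% = DMSO and 100% = reference agonist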
Target sequence (P37231 whole entry, looked up): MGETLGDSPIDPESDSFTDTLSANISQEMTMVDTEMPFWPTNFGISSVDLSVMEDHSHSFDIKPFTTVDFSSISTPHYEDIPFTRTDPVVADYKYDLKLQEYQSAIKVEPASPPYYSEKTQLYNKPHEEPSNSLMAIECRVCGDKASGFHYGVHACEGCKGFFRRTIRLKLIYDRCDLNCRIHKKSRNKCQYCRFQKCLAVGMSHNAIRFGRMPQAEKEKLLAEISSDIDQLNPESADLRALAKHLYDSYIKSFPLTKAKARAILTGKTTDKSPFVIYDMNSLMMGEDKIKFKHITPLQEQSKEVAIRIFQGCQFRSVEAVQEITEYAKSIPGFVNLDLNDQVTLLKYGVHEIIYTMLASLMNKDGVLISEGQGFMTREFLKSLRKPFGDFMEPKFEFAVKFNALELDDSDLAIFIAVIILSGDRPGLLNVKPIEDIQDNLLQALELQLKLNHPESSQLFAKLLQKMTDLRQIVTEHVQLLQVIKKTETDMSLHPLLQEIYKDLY
SRC2 TRFRET art – flags TR-FRET format artefacts in PPARgamma SRC-2 recruitment agonist screen; TR-FRET artefact counter-screen; hits give high values; TR-FRET ratio at 8 µM; 200,000 tested, 0.4% active; AID 1049; in the data active means TR-FRET ratio above about 2000
PPARg SRC-2 ag – PPARgamma-driven SRC-2 recruitment agonism | P37231 | PPARgamma LBD-SRC-2 recruitment, biochemical | activation, % at 8 µM | 200,000 tested, 0.34% active | AID 1032;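 further: 0% = vehicle and 100% = reference agonist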
SRC3 TRFRET art – TR-FRET artefact, counter-screen to PPARgamma/SRC-3 agonist assay | TR-FRET ratio at 8 µM | PPARgamma/SRC-3 format; hits give high values | 99,000 tested, 0.39% active; in the data active means TR-FRET ratio above about 2000
PPARg SRC1 recr – promotes SRC-1 coactivator recruitment by human PPARgamma; PPARgamma-SRC-1 coactivator recruitment biochemical assay; 200,000 tested, 0.41% active; activation, % at 8 µM; in the data active means activation above about 19%;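 further: 0% = DMSO and 100% = reference agonist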
SRC1 TRFRET art – TR-FRET artefact, counter-screen to PPARgamma/SRC-1 agonist assay. TR-FRET detection artefact counter-screen, emission ratio; hits give high values. TR-FRET ratio at 8 µM. 99,000 tested, 0.34% active. AID 1051; in the data active means TR-FRET ratio above about 2300
PPARg SRC2 conf – confirmation of agonists of SRC-2 recruitment by human PPARgamma. shares compounds with PPARg SRC-3 ag. 790 tested, 52% active. activation, % at 8 µM. biochemical SRC-2 recruitment by PPARgamma;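 further: 0% = vehicle alone and 100% = reference agonist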
PPARg SRC1 ag – confirmation of agonists of SRC-1 recruitment by human PPARgamma. 790 tested, 43% active. AID 1300. PPARgamma–SRC-1 coactivator recruitment biochemical assay. shares compounds with PPARg SRC-3 ag. activation, % at 8 µM; in the data active means activation above about 20%;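 further: 0% = vehicle wells and 100% = reference agonist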
PPARg SRC3 ag – human PPARgamma SRC-3 recruitment agonism, confirmation; shares compounds with PPARg SRC-3 ag; biochemical PPARgamma-SRC-3 coactivator recruitment, agonist mode; activation, % at 8 µM; 790 tested, 29% active; AID 1301; in the data active means activation above about 24%;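 further: 0% = vehicle wells and 100% = reference agonist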
Starred values were filed as active, the others as inactive; · = no result shown. Unless noted, no stated cut-off is given here; in the data, active means activation above about 22%; inactive means the rest.

SMILES	PPARg SRC-3 ag	SRC2 TRFRET art	PPARg SRC-2 ag	SRC3 TRFRET art	PPARg SRC1 recr	SRC1 TRFRET art	PPARg SRC2 conf	PPARg SRC1 ag	PPARg SRC3 ag
Cc1ccccc1-n1ncc(C(C)NC(=O)c2ccccc2)c1C (stereo not given)	4.5	1646	6.2	1504	8.4	1871	·	·	·
CCOC(=O)c1sc(C)c2c1NC(C)(c1cccs1)NC2=O (stereo not given)	26.4*	1681	11.5	·	13.2	·	15.8	12.3	10.9
CN(C)c1ccc(N2CN=C3SCC(=O)N3C2)cc1	86.4*	2229*	64.1*	·	50.5*	·	6.1	9.5	2.6
O=C(C1=C(O)C(=O)N(CC2CCCO2)C1c1cccnc1)c1ccco1 (stereo not given)	7.0	1600	2.8	·	2.7	·	·	·	·
O=C(O[C@@H]1OC2COC(=O)c3cc(O)c(O)c(O)c3-c3c(cc(O)c(O)c3O)C(=O)O[C@@H]([C@H]1O)[C@@H]2O)c1cc(O)c(O)c(O)c1	10.3	1547	24.5*	1701	20.1	1985	8.3	7.2	2.1
CN1/C(=C\C(=O)Nc2ccc(Cl)cc2)C(C)(C)c2ccccc21	-4.9	1427	4.3	1551	0.3	1653	·	·	·
COc1ccc2c(Cl)c(C(N)=O)sc2c1	19.4	2210*	36.6*	2550*	32.6*	2690*	36.0*	25.4*	24.6*
Cc1ccc(/C=C/C(=O)Nc2nnc(SCc3ccc(C#N)cc3)s2)o1	4.5	1536	9.4	1353	6.1	2023	·	·	·
COc1cc(/C=N/Nc2nc3ccccc3[nH]2)ccc1O	14.2	1560	8.9	1195	6.9	2030	·	·	·
Cc1c(Cl)ccc2c(C(=O)NC(C)c3ccncc3)cc(-c3ccncc3)nc12 (stereo not given)	-1.6	1357	4.3	1517	-4.6	1713	·	·	·
Cc1ccc(C)c(N2CCN(C(=O)c3ccc(Cn4c(=S)[nH]c5ccc(N6CCOCC6)cc5c4=O)cc3)CC2)c1	28.1*	3479*	17.4	3971*	26.0*	4039*	7.0	3.3	6.3
CCN1C(=O)/C(=C/C=C2/SCCN2C)SC1=S	1.0	1470	-2.4	·	8.8	·	·	·	·
COCc1cc(C)nc(N/N=C/c2ccc(-c3cc(C(=O)O)ccc3Cl)o2)c1C#N	-4.9	1517	2.8	1723	8.3	1813	·	·	·
O=C(c1ccco1)N1N=C(c2ccc(Br)cc2)CC1(O)C(F)(F)F (stereo not given)	12.6	2022*	15.1	1800	23.2*	2287	15.2	14.3	13.0
CCC(=O)Nc1cccc(-c2nc3ccccc3c(=O)o2)c1	18.3	1739	-12.7	·	18.8*	·	4.5	13.8	14.9
CC(=O)c1c(C)[nH]c(C(=O)OCc2ccccc2F)c1C	1.3	1663	5.1	1452	0.7	1663	·	·	·
c1ccc2sc(N3CCOCC3)nc2c1	-1.2	1698	8.8	·	6.3	·	·	·	·
COc1ccccc1C(=O)Nc1cccnc1	3.5	1551	9.7	1667	5.7	1929	·	·	·
CC(=O)c1ccc(N2CCN(C(=O)c3ccc(Cn4c(=S)[nH]c5ccc(N6CCOCC6)cc5c4=O)cc3)CC2)cc1	34.7*	3627*	36.7*	3877*	39.6*	4282*	19.3	14.8	12.2
O=C(CN(C(=O)c1ccccc1Cl)N1C(=O)CCCC1=O)c1ccc(Cl)cc1	-0.8	1530	0.8	1497	-1.5	1706	·	·	·
CS(=O)(=O)c1nc(-c2ccccc2)cc(-c2ccccc2)c1C#N	-1.9	1773	-2.3	·	6.4	·	·	·	·
CC(C)COC(=O)CNc1n[nH]c(=S)[nH]c1=O	86.5*	2814*	62.7*	·	51.9*	·	78.4*	57.8*	52.0*
CN1/C(=C/c2cc[n+](C)c3ccccc23)C=Cc2ccccc21	25.6*	1994*	42.4*	2217*	33.2*	2343*	5.1	4.5	5.2
CN(C)CCCNS(=O)(=O)c1ccc(Cl)s1	4.5	1664	9.5	1658	7.3	2031	·	·	·
C=CCOc1cccc(C2C(C(=O)c3ccc(C)o3)=C(O)C(=O)N2c2nccs2)c1 (stereo not given)	22.9	2025*	31.9*	·	23.9*	·	1.9	-0.6	2.6
SMILES	PPARg SRC-3 ag	SRC2 TRFRET art	PPARg SRC-2 ag	SRC3 TRFRET art	PPARg SRC1 recr	SRC1 TRFRET art	PPARg SRC2 conf	PPARg SRC1 ag	PPARg SRC3 ag
CC(C)Nc1nc(Oc2ccc(Cl)cc2)cc(C(F)(F)F)n1	5.9	1676	23.1*	·	10.6	·	0.3	2.9	0.2
O=C(Nc1ccccc1F)Nc1cc(S(=O)(=O)N2CCOCC2)ccc1N1CCCC1	-1.5	1691	8.8	1572	7.2	1664	·	·	·
CCn1c(C)nc2cc(S(=O)(=O)N3CCCC3)ccc21	-10.4	1843	24.1*	·	1.1	·	-2.1	1.7	2.3
CC(=O)c1sc(NC(=O)c2ccc(C)c(C)c2)nc1C	-0.8	1603	-3.6	1583	-4.2	1400	·	·	·
CCOC(=O)CCC(NC(=O)c1ccc(NCN2C(=O)c3ccccc3C2=O)cc1)C(=O)OCC (stereo not given)	21.8	1572	10.1	·	29.1*	·	13.6	27.8*	21.4
CCc1cc2cc(C(=O)Nc3ccc(F)cc3)sc2s1	20.5	2237*	38.6*	·	14.9	·	25.2*	16.8	14.9
CC(C)(C)NC(=O)NC(=O)CSc1n[nH]c(-c2ccccc2Br)n1	-2.0	1421	-6.4	1538	-4.3	1542	·	·	·
O=c1[nH]ncc(N2CCN(Cc3ccccc3)CC2)c1Cl	2.1	1600	0.3	1493	0.5	1958	·	·	·
S=c1[nH]c(-c2ccccc2)cn1/N=C/c1ccc(Br)cc1	25.8*	1402	13.3	1662	29.9*	1927	12.1	15.6	14.9
Cc1cc(C)c2[nH]c(=O)c(CN(Cc3ccc4c(c3)OCO4)Cc3nnnn3C3CCCC3)cc2c1	-14.5	1570	-8.6	·	-7.0	·	·	·	·
N#Cc1ccc(Oc2ccc(NC(=O)C3CC=CCC3C(=O)O)cc2)cc1 (stereo not given)	2.4	1437	3.2	1571	0.2	1635	·	·	·
COc1ccc(C2C(C(=O)c3ccco3)=C(O)C(=O)N2c2nnc(C)s2)cc1 (stereo not given)	20.8	2089*	17.6	2261*	25.4*	2503*	30.9*	25.0*	16.7
C=CCn1c(NS(=O)(=O)c2ccccc2)c(S(=O)(=O)c2ccc(C)cc2)c2nc3ccccc3nc21	47.7*	1450	24.4*	1561	38.8*	1803	4.1	6.9	10.1
CCc1ccc2nc3c(c(C(=O)O)c2c1)CCC3	9.1	1632	8.9	·	0.7	·	·	·	·
CCOC(=O)C1CCCN(CC(=O)Nc2c(C(=O)OC)[nH]c3ccc(Br)cc23)C1 (stereo not given)	42.5*	2688*	40.3*	·	25.9*	·	34.5*	23.0*	24.4*
Cc1ccc(-c2cc(-c3n[nH]c(=S)o3)c3ccccc3n2)cc1	9.8	1695	4.5	1989	10.5	2257	·	·	·
